Active and inactive are the calls of the source.
How the values were obtained:
[1] = binders of probe aFSTL3 on microarray, primary screen, stem cell growth factor project, biochemical, small-molecule microarray, fluorescence 635/667 (AID 1064); conditions: higher = more signal;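 also: measures binding of the biotinylated anti-FSTL3 antibody to printed compounds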
[2] = binders from COS7 lysate, DM2A8 probe, primary screen, torsin A project, cell lysate, small-molecule microarray, fluorescence 635/667 (AID 1065); conditions: higher = more signal, COS7 lysate expressing mutant human TOR1A
[3] = binders of probe aFGF2 on microarray, primary screen, stem cell growth factor project, biochemical, small-molecule microarray, fluorescence 635/667 (AID 1067); conditions: higher = more signal;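 also: measures binding of biotinylated aFGF2 protein to printed compounds on slides; z-score merges feature fluorescence and signal-to-noise across triplicate slides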
[4] = binders of probe aFGF10 on microarray, primary screen, stem cell growth factor project, biochemical, small-molecule microarray, fluorescence 635/667 (AID 1071); conditions: higher = more signal;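 also: score merges 667 nm spot intensity and signal to noise from triplicate slides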
[5] = biological target: Neurogenic locus notch homolog protein 2 (Homo sapiens) (UniProt Q04721); assay: Notch2 binders on small-molecule microarrays, primary screen, biochemical, small-molecule microarray, 635 nm fluorescence, stem cell growth factors (AID 1073); conditions: Notch2 binding, higher = more signal
[6] = biological target: Pro-neuregulin-1, membrane-bound isoform (Homo sapiens) (UniProt Q02297); assay: NRG1 binders on small-molecule microarrays, primary screen, psychiatric disease protein project, biochemical, small-molecule microarray, fluorescence 635/667 (AID 1075); conditions: NRG1 binding, 635 nm fluorescence, higher = more signal;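 also: score combines 667 nm spot fluorescence with signal to noise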
Sequence of Pro-neuregulin-1, membrane-bound isoform (Homo sapiens) (Q02297 whole entry, looked up, the tested form may be a part, canonical isoform): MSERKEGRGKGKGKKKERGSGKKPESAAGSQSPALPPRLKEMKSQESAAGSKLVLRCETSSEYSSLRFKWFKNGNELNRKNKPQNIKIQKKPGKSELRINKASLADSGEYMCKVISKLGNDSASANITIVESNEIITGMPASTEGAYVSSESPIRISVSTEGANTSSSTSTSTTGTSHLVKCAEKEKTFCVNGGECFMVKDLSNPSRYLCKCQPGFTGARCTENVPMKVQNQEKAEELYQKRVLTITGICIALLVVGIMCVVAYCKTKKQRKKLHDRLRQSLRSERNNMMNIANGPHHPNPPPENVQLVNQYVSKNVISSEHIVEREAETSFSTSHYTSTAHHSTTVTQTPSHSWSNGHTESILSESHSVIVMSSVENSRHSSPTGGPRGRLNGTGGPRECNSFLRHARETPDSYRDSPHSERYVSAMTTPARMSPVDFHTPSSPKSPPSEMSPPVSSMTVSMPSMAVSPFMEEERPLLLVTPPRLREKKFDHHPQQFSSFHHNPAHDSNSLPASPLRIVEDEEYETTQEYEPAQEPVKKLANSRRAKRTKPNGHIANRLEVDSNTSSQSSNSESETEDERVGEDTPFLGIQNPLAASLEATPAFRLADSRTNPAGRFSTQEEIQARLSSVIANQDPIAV

[7] = tested on: Neuregulin-1 EGF-like domain; assay: binders of neuregulin-1 EGF-like domain, primary screen, biochemical, small-molecule microarray, 635 nm fluorescence (AID 1081); conditions: small-molecule microarray binding, higher = more signal;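 also: binding of the protein to compounds printed on small-molecule microarray slides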
[8] = FRG1 promoter luciferase signal modulators, primary screen, FRG1 inhibition for FSHD, cell-based, C2C12 myotubes, firefly/Renilla luciferase, luminescence (AID 1084); conditions: higher = more signal, called active from +8 up or from −8 down
[9] = binders of probe aFST on microarray, primary screen, stem cell growth factor project, biochemical, small-molecule microarray, fluorescence 635/667 (AID 1086); conditions: higher = more signal;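 also: score merges 667 nm fluorescence with signal-to-noise of each printed compound spot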
[10] = binders of probe aHhip on microarray, primary screen, stem cell growth factor project, biochemical, small-molecule microarray, fluorescence 635/667 (AID 1087); conditions: higher = more signal;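 also: score merges spot fluorescence at 667nm with spot signal to noise ratio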
[11] = tested on: PRMT1 (protein arginine N-methyltransferase 1); assay: PRMT1 binders on small-molecule microarrays, primary screen, biochemical, small-molecule microarray, 635 nm fluorescence (AID 1088); conditions: small-molecule microarray binding, higher = more signal;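 also: binding of Prmt1 protein to compounds spotted on small-molecule microarray slides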
[12] = yeast growth modulation, basal conditions, primary screen, YJM789 clinical isolate, OD600, 24 h (AID 1089);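 also: growth of clinical yeast isolate S. cerevisiae YJM 789 seeded 1000 cells per well; test concentration not given here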; conditions: S. cerevisiae YJM789 growth, higher = more signal, called active from +8 up or from −8 down
[13] = fission yeast growth modulation, primary screen, strain 972, OD600, 24 h, no modulator (AID 1090);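 also: basal condition with compound alone and no growth modifier present; test concentration not given here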; conditions: S. pombe 972 growth, higher = more signal, called active from +8 up or from −8 down
[14] = S. cerevisiae growth modulation with rapamycin, primary screen, strain BY4716, OD600, 96 h (AID 1091); conditions: higher = more signal, called active from +8 up or from −8 down; also: test concentration not given here
[15] = biological target: Torsin-1A-interacting protein 2 (Homo sapiens) (UniProt Q8NFQ8); assay: LULL1 binders on small-molecule microarray, primary screen, cell lysate, human LULL1 lysate, 635/667 nm fluorescence (AID 1092); conditions: hLULL1 lysate binding, 635 nm fluorescence, higher = more signal;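 also: probe is lysate of COS7 cells overexpressing human LULL1; score merges per-feature 667 nm fluorescence with signal-to-noise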
Sequence of Torsin-1A-interacting protein 2 (Homo sapiens) (Q8NFQ8 whole entry, looked up): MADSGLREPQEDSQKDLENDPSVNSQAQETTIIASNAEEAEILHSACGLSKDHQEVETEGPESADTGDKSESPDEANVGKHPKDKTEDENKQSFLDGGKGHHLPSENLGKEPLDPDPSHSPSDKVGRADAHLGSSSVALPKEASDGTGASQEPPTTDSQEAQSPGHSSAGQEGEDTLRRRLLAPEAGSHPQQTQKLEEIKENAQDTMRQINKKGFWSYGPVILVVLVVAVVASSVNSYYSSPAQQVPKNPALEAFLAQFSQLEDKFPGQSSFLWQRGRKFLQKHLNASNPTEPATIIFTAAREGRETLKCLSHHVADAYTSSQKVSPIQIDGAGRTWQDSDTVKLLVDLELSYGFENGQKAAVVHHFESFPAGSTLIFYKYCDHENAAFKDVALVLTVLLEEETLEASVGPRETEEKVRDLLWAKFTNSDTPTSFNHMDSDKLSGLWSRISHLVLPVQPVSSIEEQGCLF

[16] = E. coli growth modulation, two-sided OD650, primary screen, E. coli filamentation project, strain DRC41, 24 h (AID 1093); conditions: OD650, 24 h, higher = more signal, called active from +8 up or from −8 down;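 also: MC1000 strain lacking acrAB efflux and sulA so SOS filamentation is blocked; test concentration not given here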
[17] = small-molecule microarray binders of probe aLefty2, primary screen, biochemical, biotinylated probe, 635/667 nm fluorescence (AID 1094); conditions: higher = more signal;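 also: score merges spot fluorescence near 667 nm with spot signal-to-noise ratio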
[18] = tested on: Noggin (protein binding on small-molecule microarray); assay: Noggin binders on small-molecule microarray, primary screen, biochemical, 635/667 nm fluorescence (AID 1095); conditions: 635 nm fluorescence, higher = more signal;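 also: score merges 667 nm feature fluorescence with signal to noise over triplicate slides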
[19] = biological target: Neurogenic locus notch homolog protein 3 (Homo sapiens) (UniProt Q9UM47); assay: NOTCH3 binders on small-molecule microarray, primary screen, biochemical, 635/667 nm fluorescence (AID 1096); conditions: NOTCH3 binding, 635 nm fluorescence, higher = more signal
Sequence of Neurogenic locus notch homolog protein 3 (Homo sapiens) (Q9UM47 whole entry, looked up): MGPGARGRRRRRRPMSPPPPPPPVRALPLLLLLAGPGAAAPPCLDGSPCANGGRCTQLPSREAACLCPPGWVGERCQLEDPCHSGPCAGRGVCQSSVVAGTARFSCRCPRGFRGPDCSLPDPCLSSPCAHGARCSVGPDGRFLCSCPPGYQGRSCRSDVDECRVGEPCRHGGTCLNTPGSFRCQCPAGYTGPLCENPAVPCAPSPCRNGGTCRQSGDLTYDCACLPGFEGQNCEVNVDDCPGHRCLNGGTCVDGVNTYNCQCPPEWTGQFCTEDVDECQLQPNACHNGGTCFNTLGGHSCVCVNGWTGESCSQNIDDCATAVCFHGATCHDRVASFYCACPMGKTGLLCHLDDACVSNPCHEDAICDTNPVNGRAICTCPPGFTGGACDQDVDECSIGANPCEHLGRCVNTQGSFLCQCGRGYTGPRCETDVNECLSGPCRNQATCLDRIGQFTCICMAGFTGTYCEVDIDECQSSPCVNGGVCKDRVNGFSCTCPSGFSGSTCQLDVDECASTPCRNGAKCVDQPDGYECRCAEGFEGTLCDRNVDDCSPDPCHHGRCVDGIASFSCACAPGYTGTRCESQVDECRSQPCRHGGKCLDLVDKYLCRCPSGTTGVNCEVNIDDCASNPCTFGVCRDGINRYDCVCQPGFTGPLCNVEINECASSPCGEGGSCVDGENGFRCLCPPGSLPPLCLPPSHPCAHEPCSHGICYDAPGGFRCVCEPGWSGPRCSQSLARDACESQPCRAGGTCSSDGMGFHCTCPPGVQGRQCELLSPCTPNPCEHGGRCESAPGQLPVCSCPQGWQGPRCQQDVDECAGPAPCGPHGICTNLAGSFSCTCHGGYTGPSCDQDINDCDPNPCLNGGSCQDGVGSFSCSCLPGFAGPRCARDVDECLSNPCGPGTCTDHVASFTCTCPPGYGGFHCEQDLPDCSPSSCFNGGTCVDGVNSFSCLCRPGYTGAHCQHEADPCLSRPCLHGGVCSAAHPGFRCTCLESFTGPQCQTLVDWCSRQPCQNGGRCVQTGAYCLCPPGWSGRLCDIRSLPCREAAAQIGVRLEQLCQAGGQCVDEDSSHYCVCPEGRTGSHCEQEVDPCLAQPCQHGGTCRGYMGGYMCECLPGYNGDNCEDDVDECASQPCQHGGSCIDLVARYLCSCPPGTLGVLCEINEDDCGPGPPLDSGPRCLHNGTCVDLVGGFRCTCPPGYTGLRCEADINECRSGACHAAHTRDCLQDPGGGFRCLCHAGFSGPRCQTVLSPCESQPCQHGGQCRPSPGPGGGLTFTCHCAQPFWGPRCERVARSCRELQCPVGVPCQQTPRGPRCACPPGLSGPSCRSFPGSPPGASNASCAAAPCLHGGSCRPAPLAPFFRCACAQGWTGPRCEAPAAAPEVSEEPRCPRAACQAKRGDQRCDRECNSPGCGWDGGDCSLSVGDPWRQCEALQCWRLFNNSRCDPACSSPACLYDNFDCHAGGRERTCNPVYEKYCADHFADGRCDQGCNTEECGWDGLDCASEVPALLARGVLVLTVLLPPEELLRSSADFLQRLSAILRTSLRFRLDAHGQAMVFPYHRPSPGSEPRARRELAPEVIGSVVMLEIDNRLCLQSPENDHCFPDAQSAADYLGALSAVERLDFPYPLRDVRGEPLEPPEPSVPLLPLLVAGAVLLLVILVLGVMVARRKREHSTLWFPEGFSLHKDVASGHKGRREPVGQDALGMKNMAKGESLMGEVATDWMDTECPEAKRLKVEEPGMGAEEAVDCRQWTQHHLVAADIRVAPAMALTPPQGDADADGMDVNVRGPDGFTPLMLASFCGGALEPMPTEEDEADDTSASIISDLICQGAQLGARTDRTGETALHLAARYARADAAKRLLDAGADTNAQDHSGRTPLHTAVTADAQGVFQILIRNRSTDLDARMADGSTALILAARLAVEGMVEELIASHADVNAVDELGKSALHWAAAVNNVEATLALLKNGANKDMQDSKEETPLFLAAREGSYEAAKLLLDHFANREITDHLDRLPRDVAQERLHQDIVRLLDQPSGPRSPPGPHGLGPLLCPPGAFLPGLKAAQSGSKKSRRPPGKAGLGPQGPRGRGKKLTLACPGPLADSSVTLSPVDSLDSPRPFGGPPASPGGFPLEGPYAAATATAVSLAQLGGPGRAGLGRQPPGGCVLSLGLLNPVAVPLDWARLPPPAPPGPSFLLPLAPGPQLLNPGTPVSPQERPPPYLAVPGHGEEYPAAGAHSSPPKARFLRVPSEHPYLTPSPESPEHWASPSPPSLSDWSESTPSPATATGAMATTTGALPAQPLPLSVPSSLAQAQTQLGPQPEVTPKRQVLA

[20] = small-molecule microarray binders of probe aEGFR, primary screen, biochemical, biotinylated probe, 635/667 nm fluorescence (AID 1097); conditions: higher = more signal;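 also: probe is a biotinylated anti-EGFR antibody binding compounds printed on slides; score combines fluorescence near 667 nm and signal to noise of each spot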

CCOC(=O)C[C@H]1[C@H](OC(=O)c2cc3ccccc3oc2=O)[C@@H](NC(=O)c2ccc3ccccc3n2)c2cc(OCCCO)ccc2N1C(=O)c1ccc2ccccc2n1
composite z-score [1]: 1.37
composite z-score [2]: 0.14
composite z-score [3]: -0.0342
composite z-score [4]: 0.936
composite z-score [5]: 0.114
composite z-score [6]: -0.0114
composite z-score [7]: 1.06
z-score [8]: -0.21 (inactive)
composite z-score [9]: 0.787
composite z-score [10]: 0.177
composite z-score [11]: 0.295
z-score [12]: -0.157 (inactive)
z-score [13]: 0.291 (inactive)
z-score [14]: -0.273 (inactive)
composite z-score [15]: 0.648
z-score [16]: 1.5 (inactive)
composite z-score [17]: -0.0773
composite z-score [18]: 1.03
composite z-score [19]: 1.12
composite z-score [20]: 0.183

C=CCOC(=O)[C@@H]1[C@H]2C(=O)O[C@H](c3ccccc3)[C@H](c3ccccc3)N2[C@H](c2ccc(OCCOC(=O)[C@@H]3C[C@@H]4C(=O)N5CCC[C@H]5C(=O)N4[C@@H]3c3cccc(OCCO)c3)cc2)[C@@]12C(=O)Nc1ccc(I)cc12
composite z-score [1]: -0.396
composite z-score [2]: 0.313
composite z-score [3]: -0.0927
composite z-score [4]: 0.0951
composite z-score [5]: 0.115
composite z-score [6]: 0.311
composite z-score [7]: 1.17
z-score [8]: 0.184 (inactive)
composite z-score [9]: 0.252
composite z-score [10]: -0.236
composite z-score [11]: 1.55
z-score [12]: 0.581 (inactive)
z-score [13]: 1.05 (inactive)
z-score [14]: 2.18 (inactive)
composite z-score [15]: 2.49
z-score [16]: 0.949 (inactive)
composite z-score [17]: -0.0756
composite z-score [18]: 1.9
composite z-score [19]: 1.11
composite z-score [20]: -0.0387

COC(=O)[C@]1(Cc2ccccc2CN=[N+]=[N-])N=C(c2ccc(OCCCO)cc2)O[C@@H]1c1ccccc1
composite z-score [1]: 0.774
composite z-score [2]: -0.556
composite z-score [3]: -0.137
composite z-score [4]: -1.27
composite z-score [5]: -1.24
composite z-score [6]: 0.4
composite z-score [7]: -0.45
z-score [8]: -2.44 (inactive)
composite z-score [9]: -0.0581
composite z-score [10]: -0.174
composite z-score [11]: -0.985
z-score [12]: 0.697 (inactive)
z-score [13]: -1.55 (inactive)
z-score [14]: 35.3 (active)
composite z-score [15]: 0.475
z-score [16]: 0.437 (inactive)
composite z-score [17]: 0.17
composite z-score [18]: -0.586
composite z-score [19]: -0.601
composite z-score [20]: -0.257

COCCOC(=O)N1C(=O)[C@@]2(c3cc(C#CC4(O)CCCCCC4)ccc31)[C@H](C(=O)NC[C@H](O)c1ccccc1)[C@H]1C(=O)O[C@H](c3ccccc3)[C@H](c3ccccc3)N1[C@@H]2c1ccc(OCCO)cc1
composite z-score [1]: -0.38
composite z-score [2]: -0.166
composite z-score [3]: 0
composite z-score [4]: 0.353
composite z-score [5]: 0.672
composite z-score [6]: 0.985
composite z-score [7]: 1.14
z-score [8]: 0.78 (inactive)
composite z-score [9]: 0.409
composite z-score [10]: -0.0994
composite z-score [11]: 1.55
z-score [12]: 1.94 (inactive)
z-score [13]: 0.814 (inactive)
z-score [14]: 5.65 (inactive)
composite z-score [15]: 2.33
z-score [16]: 1.35 (inactive)
composite z-score [17]: -0.121
composite z-score [18]: 1.78
composite z-score [19]: 1.15
composite z-score [20]: -0.0978

CN(C)C(=O)[C@@]1(CCC(=O)OC(C)(C)C)COC(c2ccc(OCCCO)cc2)=N1
composite z-score [1]: 0.0486
composite z-score [2]: 0.0295
composite z-score [3]: -0.0598
composite z-score [4]: 0.448
composite z-score [5]: 0.675
composite z-score [6]: 1.8
composite z-score [7]: 1.41
z-score [8]: -0.977 (inactive)
composite z-score [9]: 0.267
composite z-score [10]: -0.189
composite z-score [11]: 1.32
z-score [12]: -0.321 (inactive)
z-score [13]: -0.369 (inactive)
z-score [14]: -0.501 (inactive)
composite z-score [15]: 3.78
z-score [16]: 0.771 (inactive)
composite z-score [17]: 0.112
composite z-score [18]: 0.74
composite z-score [19]: 0.0673
composite z-score [20]: -0.122
